Measurements reported in ChEMBL document CHEMBL2218924, “A broad activity screen in support of a chemogenomic map for kinase signalling research and drug discovery” (Biochem J, 2013).

Columns and labels:
[1] = target: T1, Casein kinase II (Homo sapiens) (UniProt P67870+P68400+P19784); settings: at 1 µM
[2] = target: T1, Casein kinase II (Homo sapiens); settings: at 10 µM
[3] = target: Casein kinase II subunit alpha' (Homo sapiens) (UniProt P19784); settings: at 1 µM
[4] = target: Casein kinase II subunit alpha' (Homo sapiens) (UniProt P19784); settings: at 10 µM
[5] = target: Dual specificity protein kinase CLK2 (Homo sapiens) (UniProt P49760); settings: at 1 µM
[6] = target: Dual specificity protein kinase CLK2 (Homo sapiens) (UniProt P49760); settings: at 10 µM
[7] = target: Dual specificity protein kinase CLK3 (Homo sapiens) (UniProt P49761); settings: at 1 µM
[8] = target: Tyrosine-protein kinase CSK (Homo sapiens) (UniProt P41240); settings: at 1 µM
[9] = target: Tyrosine-protein kinase CSK (Homo sapiens) (UniProt P41240); settings: at 10 µM
[10] = target: Dual specificity protein kinase CLK3 (Homo sapiens) (UniProt P49761); settings: at 10 µM

Chain of Dual specificity protein kinase CLK2 (Homo sapiens) (P49760 whole entry, looked up): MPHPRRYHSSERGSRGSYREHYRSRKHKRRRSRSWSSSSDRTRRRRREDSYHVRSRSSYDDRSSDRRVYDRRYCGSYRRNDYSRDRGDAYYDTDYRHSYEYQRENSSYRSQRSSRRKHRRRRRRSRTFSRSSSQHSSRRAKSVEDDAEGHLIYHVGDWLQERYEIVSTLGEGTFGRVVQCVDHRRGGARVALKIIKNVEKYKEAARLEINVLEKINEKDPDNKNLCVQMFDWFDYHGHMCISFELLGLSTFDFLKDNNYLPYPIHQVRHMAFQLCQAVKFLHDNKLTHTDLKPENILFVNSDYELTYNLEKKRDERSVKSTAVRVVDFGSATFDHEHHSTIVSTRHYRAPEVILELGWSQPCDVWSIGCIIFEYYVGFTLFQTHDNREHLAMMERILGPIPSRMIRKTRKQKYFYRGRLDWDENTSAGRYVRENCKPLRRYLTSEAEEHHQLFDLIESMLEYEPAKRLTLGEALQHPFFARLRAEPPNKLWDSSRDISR
Chain of Casein kinase II subunit alpha' (Homo sapiens) (P19784 whole entry, looked up): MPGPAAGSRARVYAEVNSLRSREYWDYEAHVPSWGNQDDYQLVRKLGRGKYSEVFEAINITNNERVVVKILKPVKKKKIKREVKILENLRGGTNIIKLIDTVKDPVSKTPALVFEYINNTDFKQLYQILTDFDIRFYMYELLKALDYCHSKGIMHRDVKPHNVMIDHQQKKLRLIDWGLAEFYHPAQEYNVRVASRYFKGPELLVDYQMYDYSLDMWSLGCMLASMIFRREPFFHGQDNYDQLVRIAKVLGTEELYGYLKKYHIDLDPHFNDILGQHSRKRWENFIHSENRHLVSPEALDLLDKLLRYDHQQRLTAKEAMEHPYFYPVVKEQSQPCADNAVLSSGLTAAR
T1 sequence (P19784 whole entry, looked up): as above
T1 sequence (P67870 whole entry, looked up): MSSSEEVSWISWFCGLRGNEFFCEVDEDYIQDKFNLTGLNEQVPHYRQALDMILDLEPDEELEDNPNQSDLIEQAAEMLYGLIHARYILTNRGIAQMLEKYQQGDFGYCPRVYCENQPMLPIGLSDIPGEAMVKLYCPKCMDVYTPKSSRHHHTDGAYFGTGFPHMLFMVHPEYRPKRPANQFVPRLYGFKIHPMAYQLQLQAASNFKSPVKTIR
T1 sequence (P68400 whole entry, looked up): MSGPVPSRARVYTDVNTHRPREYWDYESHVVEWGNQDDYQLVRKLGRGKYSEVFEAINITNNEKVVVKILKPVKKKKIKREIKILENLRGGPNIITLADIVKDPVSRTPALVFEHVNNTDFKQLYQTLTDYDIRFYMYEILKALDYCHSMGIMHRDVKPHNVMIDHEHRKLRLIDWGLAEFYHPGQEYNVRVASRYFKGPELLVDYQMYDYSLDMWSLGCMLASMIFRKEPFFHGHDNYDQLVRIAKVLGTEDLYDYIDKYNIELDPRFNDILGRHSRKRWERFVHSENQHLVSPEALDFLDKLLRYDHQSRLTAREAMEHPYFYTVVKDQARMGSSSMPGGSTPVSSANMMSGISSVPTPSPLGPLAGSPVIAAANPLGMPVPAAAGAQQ
Chain of Tyrosine-protein kinase CSK (Homo sapiens) (P41240 2-450 limits assumed): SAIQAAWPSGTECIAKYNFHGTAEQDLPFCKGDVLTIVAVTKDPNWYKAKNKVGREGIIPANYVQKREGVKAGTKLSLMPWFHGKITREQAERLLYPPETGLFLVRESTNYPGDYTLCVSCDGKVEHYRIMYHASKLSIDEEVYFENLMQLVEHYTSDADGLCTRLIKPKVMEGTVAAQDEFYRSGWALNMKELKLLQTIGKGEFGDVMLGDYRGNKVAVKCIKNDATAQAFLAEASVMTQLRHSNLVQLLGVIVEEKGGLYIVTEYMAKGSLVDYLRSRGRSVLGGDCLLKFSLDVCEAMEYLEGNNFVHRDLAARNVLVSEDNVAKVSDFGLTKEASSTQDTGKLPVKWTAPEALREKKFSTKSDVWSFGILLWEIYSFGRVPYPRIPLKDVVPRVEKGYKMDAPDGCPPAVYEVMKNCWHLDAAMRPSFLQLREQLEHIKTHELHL
Chain of Dual specificity protein kinase CLK3 (Homo sapiens) (P49761 whole entry, looked up): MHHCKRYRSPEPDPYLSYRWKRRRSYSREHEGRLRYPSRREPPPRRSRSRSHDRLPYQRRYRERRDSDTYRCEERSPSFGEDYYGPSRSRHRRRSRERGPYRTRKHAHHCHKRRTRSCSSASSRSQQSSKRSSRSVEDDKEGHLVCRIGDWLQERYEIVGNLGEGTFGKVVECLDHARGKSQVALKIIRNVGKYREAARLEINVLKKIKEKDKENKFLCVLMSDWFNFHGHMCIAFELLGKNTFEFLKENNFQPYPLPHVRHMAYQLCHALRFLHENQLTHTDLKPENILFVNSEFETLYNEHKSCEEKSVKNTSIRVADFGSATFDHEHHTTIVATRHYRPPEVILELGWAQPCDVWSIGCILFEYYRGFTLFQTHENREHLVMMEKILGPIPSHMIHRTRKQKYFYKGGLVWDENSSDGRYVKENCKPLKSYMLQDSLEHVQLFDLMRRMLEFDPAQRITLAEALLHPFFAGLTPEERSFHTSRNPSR

Compound	residual activity [1] [%]	residual activity [2] [%]	residual activity [3] [%]	residual activity [4] [%]	residual activity [5] [%]	residual activity [6] [%]	residual activity [7] [%]	residual activity [8] [%]	residual activity [9] [%]	residual activity [10] [%]
CCCC(=O)Oc1ccc2[nH]c(C(=O)c3cc4ccccc4[nH]3)cc2c1	86	106	132	98	122	101	81	101	100	
O=c1cc(N2CCOCC2)oc2c1ccc1ccccc12	18	-1	56	5	98	45	91	103		
COc1cc2nccc(Oc3ccc(NC(=S)NC(=O)c4ccccc4C)cc3)c2cc1OC	83	100		91			66	96	69	46
CC(C)(C)c1nc2c3ccc(F)cc3c3c(=O)[nH]ccc3c2[nH]1	56	63	100	34	34	50	68			13
N#C/C(=C1/Nc2ccccc2S1)c1ccnc(NCCc2cccnc2)n1	58	15	41	15	29	13	39			6
Oc1cccc(-c2nc(N3CCOCC3)c3oc4ncccc4c3n2)c1	89	124	140	79	118	89	79			30
CN(C)S(=O)(=O)c1ccc2c(c1)/C(=C/c1cc3c([nH]1)CCCC3)C(=O)N2	95	100		94	69	71	39			28
Nc1n[nH]c2nc3ccccc3nc12	85	62			84	52	88			71
CC(C)c1nn(-c2c(Cl)cccc2Cl)c2nc(Cc3ccc(OCCO)cc3)[nH]c(=O)c12	100	96	108	94	38	48	77	123	106	59
NC(=O)c1cccc(-c2cc(Nc3ccc(OC(F)(F)F)cc3)ncn2)c1	99	97					97			
O=c1cc(N2CCOCC2)oc2c(-c3ccccc3)cccc12	54	12		42						
O=C(CCCc1ccc(-c2ccccc2F)cc1)Nc1ccc(O)cc1	92	97	106	102			92	104	107	89
NC(=O)Nc1sc(-c2ccc(F)cc2)cc1C(N)=O	68	34	78	18	105	46		92	56	
O=C(O)/C=C/c1cc(Br)c(Br)c(Br)c1Br	12	-8	33	5	102	49	79			52
Nc1ncnc2c1c(-c1ccc(Oc3ccccc3)cc1)cn2C1CCCC1	79	105	118	86	112	88	82	0	-1	6
O=C1NC(=O)c2c1c1c3ccccc3[nH]c1n1cncc21	60	21	81	21	51	46	70	97	58	53
O=C(c1ccccc1)c1ccc(N2CCOCC2)cc1O	88	113	122				89		84	
O=C1Nc2ccc(Cl)cc2/C1=C/c1cc(Cl)c(O)c(Cl)c1	41	4	92	32	84	45	70	96		29
CCOC(=O)c1c(C)[nH]c(/C=C2\C(=O)Nc3ccccc32)c1C	77	118	131	89	95	95	82			73

Compound	residual activity [1] [%]	residual activity [2] [%]	residual activity [3] [%]	residual activity [4] [%]	residual activity [5] [%]	residual activity [6] [%]	residual activity [7] [%]	residual activity [8] [%]	residual activity [9] [%]	residual activity [10] [%]
CSc1nc(-c2ccc(F)cc2)c(-c2ccnc(NC(C)c3ccccc3)c2)[nH]1 (stereo unspecified)	99	99				89	84	102	84	86
O=c1cc(N2CCNCC2)oc2c(-c3ccccc3)cccc12	79	52		90	90	93	81			100
Nc1ncnc2c1cnn2-c1ccccc1	87	36		58			87			99
O=C1Cc2c([nH]c3ccc(Br)cc23)-c2ccccc2N1	79	55		92	80	56	78		81	67
O=C1NC(=O)C(c2cn(CCCO)c3ncccc23)=C1c1cnccn1	76	66	57	52	52	36	74		97	78
O=C1C(Cl)=C(N2C(=O)CCC2=O)C(=O)c2ccccc21	99	100	100	98	102	80	89			79
COc1cc2c(cc1OC)-c1n[nH]c(Nc3cccc(F)c3)c1C2	82	106			108	68	59	80	29	48
CCCCc1c(-c2ccc(O)cc2)[nH]c2nccnc12	99	92		87	64	47	83			52
COc1ccc(Cl)cc1NC(=O)Nc1cc(C)nc2ccccc12	94									
Nc1nc(Nc2ccc(S(N)(=O)=O)cc2)nn1C(=O)c1c(F)cccc1F	111	97	104	99	40	9	20	99	100	0
Fc1ccc(-c2nc3n(c2-c2ccncc2)CCS3)cc1	99	98					97			86
N#Cc1c(NC(=O)c2cccc3ccccc23)sc2c1CCCC2	97	99				99	77		99	87
O=C1NC(=O)C(c2cn(CCCn3ccnc3)c3ccccc23)=C1Nc1ccccc1					8	2	55	107	78	36
Nc1ncnc2[nH]nc(Nc3ccc(F)cc3)c12	104		104	73	109	68		90	65	
O=c1c(-c2ccc(F)cc2)c(-c2ccncc2)[nH]n1-c1ccc(Cl)cc1					122	101				81
CC(C)[C@H](CO)Nc1nc(Nc2cc(N)cc(Cl)c2)c2ncn(C(C)C)c2n1		93	120	96					73	
O=S(=O)(NCCNC/C=C/c1ccc(Br)cc1)c1cccc2cnccc12						68	79	100		
O=C(NC(NC(=S)Nc1ccc(F)c([N+](=O)[O-])c1)C(Cl)(Cl)Cl)C(c1ccccc1)c1ccccc1 (stereo unspecified)		85					94	95	101	84
CC(C)(C)n1nc(Cc2cccc3ccccc23)c2c(N)ncnc21			118	72	94	42	95	82	20	32

Compound	residual activity [1] [%]	residual activity [2] [%]	residual activity [3] [%]	residual activity [4] [%]	residual activity [5] [%]	residual activity [6] [%]	residual activity [7] [%]	residual activity [8] [%]	residual activity [9] [%]	residual activity [10] [%]
Cc1cc(C)c(/C=C2\C(=O)Nc3ccccc32)[nH]1					49	37	80			11
NC(=O)c1ccc(-c2nc(-c3ccc4c(c3)OCCO4)c(-c3ccccn3)[nH]2)cc1	95	97					81	119	91	76
c1ccc(-c2cnc(Nc3ccc(OCCN4CCCC4)cc3)s2)cc1			127	81		30				
Cn1c2ccccc2c2c3c(c4c5ccccc5n(CCC#N)c4c21)CNC3=O		103	129	96				107	102	1
CC(C)N(CCC(=O)c1ccc2ccccc2c1)Cc1ccccc1							74			
O=C(c1cc2cc(O)ccc2[nH]1)c1cc2cc(O)ccc2[nH]1				72	32	5	69			4
O=C(Nc1nc2ccccc2n1CCN1CCOCC1)c1cccc([N+](=O)[O-])c1	86				26	24	55	103	105	56
O=C(Nc1ccc(Cl)cc1)c1ccccc1NCc1ccncc1					120	99				
O=C1NC(=O)C(c2c[nH]c3ccccc23)=C1c1c[nH]c2ccccc12			118		27	5	60			29
O=C1Nc2ccccc2/C1=C\c1c(Cl)[nH]c2ccccc12									99	76
Cn1sc(=O)n(Cc2ccccc2)c1=O	85	90					64	92	90	74
COc1ccc(COc2ccc(Cc3cnc(N)nc3N)cc2OC)cc1			110	74	108	100				3
NCCNc1ncc(C(N)=O)c(Nc2cccc(C(F)(F)F)c2)n1							82			63
COc1ccc(-c2cnc3c(-c4ccsc4)cnn3c2)cc1							80		98	61
CCN1/C(=C/C(C)=O)Sc2ccc(OC)cc21					20	6	77			40
O=C1Cc2c([nH]c3ccc([N+](=O)[O-])cc23)-c2ccccc2N1										82
CCCCc1c(-c2ccc(OC)cc2)[nH]c2nccnc12			111		78		85			73
Nc1nccc(-c2c(-c3ccc(F)cc3)ncn2C2CCNCC2)n1				60	69	30				68
COc1cc2ncnc(Nc3cccc(Cl)c3)c2cc1OC			128	102	110	74		111	80	84
